Source: PubChem
NPC1 prom act: NPC1 promoter activation; AID 485313; 320,000 tested, 2.4% active; Potency, µM (top dose mostly 9.22 µM), inactives show top-dose activation, usual class: activators; Huh7 NPC1 promoter luciferase reporter, 24 h; further: % of control where 0% means no effect; nearly all actives have a fitted effect of over 60% in size
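Cells: Huh7 expressing luciferase under the NPC1 promoter, 1500/well. Seeded 2 h, compound added, incubated 24 h at 37 °C. Luciferase reagent, 10 min ambient, then luminescence.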
FLuc counter: counter-screen for miR-21 project: firefly luciferase inhibitors or activators; P08659; purified FLuc, Km substrates, luminescence inhibition; Potency, µM (top dose mostly 57.5 µM), without a hit: top-dose activity change, negative = inhibition, usual class: inhibitors; 360,000 tested, 6.9% active; AID 588342;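 further: plate controls were vehicle for no effect and reference inhibitor for full effect; nearly all actives have a fitted effect of over 55% in size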
Target sequence (P08659 whole entry, looked up): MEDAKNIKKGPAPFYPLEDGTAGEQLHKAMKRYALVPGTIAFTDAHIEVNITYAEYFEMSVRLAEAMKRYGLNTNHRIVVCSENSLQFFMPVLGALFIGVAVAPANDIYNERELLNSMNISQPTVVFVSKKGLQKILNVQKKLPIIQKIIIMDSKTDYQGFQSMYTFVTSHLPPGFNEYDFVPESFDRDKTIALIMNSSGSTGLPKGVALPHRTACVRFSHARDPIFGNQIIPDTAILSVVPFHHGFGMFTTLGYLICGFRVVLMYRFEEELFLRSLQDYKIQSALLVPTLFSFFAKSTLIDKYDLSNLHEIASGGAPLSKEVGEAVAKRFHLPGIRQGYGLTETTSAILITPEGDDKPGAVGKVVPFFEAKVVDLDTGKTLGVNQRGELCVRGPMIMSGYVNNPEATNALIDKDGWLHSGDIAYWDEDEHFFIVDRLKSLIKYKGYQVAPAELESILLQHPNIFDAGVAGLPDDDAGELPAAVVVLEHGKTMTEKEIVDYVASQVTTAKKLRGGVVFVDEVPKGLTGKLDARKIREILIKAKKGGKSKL
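Purified P. pyralis luciferase (10nM final) with 10uM D-luciferin and 10uM ATP (Km levels) in 50mM Tris acetate pH 7.5, 10mM Mg acetate, 0.01% Tween-20, 0.05% BSA; qHTS 6-point titration, ~60 µM downward; luminescence read.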
Rab9 prom act: activates the Rab9 promoter. AID 485297. Potency, µM (highest dose often 9.22 µM), for the others: top-dose activation, negative = inhibition, most hits filed as activators. Huh7 Rab9 promoter-luciferase reporter, luminescence, 24 h. 320,000 tested, 2.8% active; further: % of control where 0% means no effect; nearly all actives have a fitted effect of over 60% in size
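Huh7 cells stably carrying a Rab9 promoter-luciferase reporter, 1500 cells per well in OP-MEM I with 10% FBS, treated with compound 24 hours at 37C. Luciferase activity read by luminescence after 10 minutes with Amplite reagent.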
SMN2 splice up: increases expression of the SMN2 splice variant; HEK293 SMN2-luciferase splicing reporter, luminescence, 30-36 h; Potency, µM (doses to about 46.1 µM), for inactives: top-dose activity change, positive = activation, hits mostly activators; 210,000 tested, 2.8% active; further: % of control where 0% means no effect; nearly all actives have a fitted effect of over 55% in size
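HEK293 cells carry an SMN2 […]–luciferase reporter in which exon 7 inclusion puts luciferase in frame. Cells were plated 10-12 h before compound addition, then incubated 30-36 h at 37C. ONE-Glo luminescence was read; sodium butyrate at 4.5 mM final served as control.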
KinaseGlo FLuc: Kinase-Glo luciferase inhibition (counter-screen). Q27757. Kinase-Glo luciferase, ATP luminescence, 8 min. Potency, µM (series often up to 38.3 µM), without a hit: at the highest dose activity change, negative = inhibition, actives largely listed as inhibitors. 200,000 tested, 0.28% active; further: on the % scale 0 is the no-effect control and ±100 the full control effect; nearly all actives have a fitted effect of over 60% in size
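Recombinant Kinase-Glo luciferase, 10 uM ATP (linear range), luciferin; imidazole pH 7.2 / KCl / MgCl2 / Tween / BSA buffer; 8 min RT; luminescence.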
ELG1 genotoxic: genotoxicity induction in ELG1-luciferase HEK293T cells. 330,000 tested, 1.3% active. Potency, µM (highest dose often 46 µM), for inactives: at the top dose activity change, positive = activation, usual class: activators. HEK293T ELG1-luciferase reporter, luminescence, 16 h; further: % of control where 0% means no effect; nearly all actives have a fitted effect of over 60% in size
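HEK293T cells expressing luciferase-tagged ELG1 were treated with compound or DMSO for 16 hr at 37°C. Luciferase activity was then read after 30 min with ONE-Glo at room temperature; rising signal flags genetic stress.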
The depositor's hits bear a star; ? = inconclusive; / = no result shown; [ ] = remark or other dose. In the library only some 7.5% were active in any assay of this set; here they are far more common. The call rests on the fitted dose curve; in most records, active means well fitted curve in the direction sought with a large enough effect; inconclusive means small, poorly fitted or top-dose-only effect, or another doubt; inactive means no such curve, though single readings can be large; an effect the other way counts as inactive or inconclusive. Potency means the concentration at half of the fitted maximal effect.

SMILES | NPC1 prom act | FLuc counter | Rab9 prom act | SMN2 splice up | KinaseGlo FLuc | ELG1 genotoxic
CC(=O)c1ccc(NC(=O)c2cc(C3CC3)nc3c2c(C)nn3-c2ccc(C)cc2)cc1 | / | -2% | / | / | / | /
C/C(=N\N=c1/sc2ccccc2n1C)c1ccc(N2CCOCC2)cc1 | -2% | 2.4µM* | 21% | 12% | -2% | 9%
COCC(=O)Nc1c(C(=O)Nc2ccc3c(c2)OCO3)oc2ccccc12 | 3.5µM* | -6% | 3.2µM* | / | / | ?
COc1ccccc1NCc1nnc2n1CCCCC2 | / | -2% | / | / | / | /
Cc1cc(NC(=O)c2ccco2)ccc1-n1cnnn1 | ? | 21µM* | ? | 7% | -10% | ?
O=C(NCc1ccco1)c1cc(-c2ccccc2)on1 | ? | ? | 2.8µM* | 13µM* | -3% | 18µM*
CN(CC(=O)Nc1ccccc1Cl)CC(=O)N(C)c1c(N)n(Cc2ccccc2)c(=O)[nH]c1=O | / | / | / | / | / | -4%
Cc1ccc(Cl)cc1NC(=O)Nc1c(C)n(C)n(-c2ccccc2)c1=O | 3% | -1% | -3% | 2% | / | 1%
Cn1nc(C(=O)OCC(=O)Nc2cc(Cl)ccc2C#N)c2ccccc2c1=O | -5% | 7% | -4% | / | / | 1%
O=C(Nc1cccc(O)c1)c1cc(-c2ccccc2F)no1 | / | 1% | / | / | / | /
COc1ccccc1/C=N/N1C(=O)c2cccc3cccc(c23)C1=O | -3% | 0% | -3% | 18% | 1% | 0%
O=C(CC(=O)c1ccccc1)Nc1ccc2c(c1)OCCO2 | 2.5µM* | 6.7µM* | 1.4µM* | 13µM* | -6% | ?
CN(C(=O)COC(=O)c1cc2ccccc2cc1O)C1CCCCC1 | 7% | 19µM* | 1% | / | / | 1%
COc1ccc(-n2nc(C(=O)NCC(=O)NC3CCCCC3)c3ccccc3c2=O)cc1 | 2% | ? | 11% | / | / | -17%
NC(=O)C1CCCN(C(=O)c2cccc(S(=O)(=O)N3CCCCCC3)c2)C1 (centres undefined) | -3% | 5% | 2% | / | / | 1%
CCCCC(CC)CNC(=O)c1ccc2c(=O)n(CCOC)c(=O)[nH]c2c1 (centres undefined) | / | -5% | / | 4µM* | / | /
O=C(Nc1nnc(-c2ccc(F)cc2)s1)c1ccco1 | 2.8µM* | 2.7µM* | 3.2µM* | / | / | ?
Cc1cc(C)c(C)c(S(=O)(=O)Nc2ccccc2N2CCOCC2)c1C | / | / | / | / | / | -4%
COc1ccc(S(=O)(=O)NCc2ccc(C(=O)O)cc2)cc1 | -3% | 0% | -1% | 3% | 4% | 0%
COc1ccccc1CNC(=O)C/C(C)=N/NC(=O)COc1ccc(C)cc1Br | -7% | -3% | -2% | 25% | -4% | -1%
CC1CCc2c(sc3nc(SCC(=O)O)n(-c4ccccc4)c(=O)c23)C1 (centres undefined) | 13% | 21µM* | 2% | / | / | -1%
COc1cc(OC)cc(C(=O)Nc2ccccc2-c2nc3ccccc3s2)c1 | / | -4% | / | -13% | / | /
Cc1ccc(C(=O)Cn2c3c(sc2=N)CCCC3)cc1 | / | / | / | 0.5µM* | ? | /
Cc1ccc(C(=O)Nc2nc(=O)[nH]s2)cc1 | -1% | 24µM* | 3% | 38% | 5% | 6%
Cc1c(C(=O)Nc2cccc(C(F)(F)F)c2)oc2ccc3c(c12)C(=O)CC(C)(C)O3 | / | 3.4µM* | / | / | / | /
SMILES | NPC1 prom act | FLuc counter | Rab9 prom act | SMN2 splice up | KinaseGlo FLuc | ELG1 genotoxic
Cc1ccccc1Cn1c(=O)n(CCc2ccccc2)c(=O)c2c(C)c(C)sc21 | / | 4% | / | 8% | / | /
Cc1ccc(C(=O)NNC(=O)COc2ccc(Cl)cc2C)o1 | -4% | 11µM* | -3% | / | / | 2%
CCOc1cc(/C=N/Nc2nc(C)cc(=O)[nH]2)ccc1O | -2% | ? | 3% | / | / | 3%
O=C(COC(=O)C1CC1)Nc1ccc(N=Nc2ccccc2)cc1 | 3.5µM* | ? | 0.63µM* | 6.3µM* | -5% | 21µM*
Cc1cc(Cl)ccc1OCC(=O)NNC(=O)c1cnccn1 | -1% | 17µM* | -9% | -43% | -1% | 2%
COc1ccc(-c2cn(-c3ccccc3)nc2C(=O)O)cc1OC | 0% | 12µM* | -1% | / | / | -1%
COc1ccc(-c2noc(-c3ccc(NC4CCCC4)c([N+](=O)[O-])c3)n2)cc1OC | / | 13µM* | / | / | / | /
C/C(=N\NC(=O)c1ccn(C)n1)c1cccc(NC(=O)c2ccc(C)s2)c1 | ? | 3µM* | 30% | ? | -2% | 8%
COc1ccccc1N(CC(O)CN1CCCCC1)S(=O)(=O)c1ccc(C)cc1 (centres undefined) | 1% | -1% | 1% | / | / | -1%
CCCNC(=O)c1cc(-c2ccco2)on1 | ? | 17µM* | 3.5µM* | 18µM* | -17% | 16µM*
NC(=O)N/N=C/c1ccc(-c2ccc(S(=O)(=O)Nc3ncccn3)cc2)o1 | -1% | 5% | -3% | / | / | 0%
CC1CCC(=O)N(CCSc2ccccc2)CC1 (centres undefined) | 1.1µM* | 5.4µM* | 0.89µM* | / | / | ?
CN(c1nc(-c2ccc(Br)cc2)cs1)C1CCS(=O)(=O)C1 (centres undefined) | ? | 24µM* | ? | 18% | -1% | 5%
CC(C)(C)c1nnc(NC(=O)COc2ccc3c(c2)OCO3)s1 | 3.5µM* | 12µM* | ? | / | / | ?
COc1ccc(OCCSc2ncccn2)cc1 | 2.2µM* | 7.6µM* | 1.6µM* | 14µM* | -2% | 3.7µM*
O=c1oc2ccccc2cc1-c1ccccc1 | 19% | ? | ? | 21% | 0% | ?
Cc1ccc(NC(=S)N2CCOCC2)cc1 | -1% | ? | 2% | 14% | -1% | 0%
O=C(NNc1nc2ccccc2s1)c1ccccc1F | 7% | -1% | 2% | 0% | -2% | -2%
Cc1c(C(=O)NCC2CCCO2)oc2ccc3c(c12)C(=O)CC(C)(C)O3 (centres undefined) | ? | 2.7µM* | 2.5µM* | / | -1% | ?
CCCn1c(C)nc2c(N3CCC(N4CCN(C)CC4)CC3)nc(C)nc21 | / | / | / | 10% | 0% | /
CCS(=O)(=O)n1nc(-c2ccc(Cl)cc2)nc1SCc1ccccc1 | 29% | 15µM* | ? | 14µM* | -1% | 17%
COc1ccc2c(COC(=O)c3n[nH]c4ccccc34)cc(=O)oc2c1 | 3.2µM* | 3µM* | 3.5µM* | 20µM* | -6% | ?
C/C(=N/OCO/N=C(/C)c1ccc(F)cc1)c1ccc(F)cc1 | 0% | 3% | 10% | 8.9µM* | 3% | 5%
